Results on 19 compounds are retold here after PubChem BioAssay (EPA / NIEHS).

Structures are written as SMILES. Calls of active or inactive are those of the source. The calls were made as follows: active = hit-call score of the fitted dose curve at least 0.9, where 1 is the maximum; inconclusive = response in the unintended direction; inactive = score below 0.9.

A short description of the assay: CPHEA_Stoker_NIS_Cytotoxicity: Cytotoxicity Assessment for CPHEA's Radioactive Iodide Uptake (RAIU) Assay for Sodium/Iodide Symporter (NIS) Inhibition, Stoker and Laws Labs (AID 2283897).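 As to AC50: active means loss of ATP signal versus DMSO meaning cytotoxicity.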 How it is done: CPHEA_Stoker_NIS is a cell-based, single-readout assay that uses hNIS-HEK293T-EPA, a novel human kidney cell line expressing human NIS, with measurements taken at 2 hours after chemical dosing in a 96-well plate. This radioactive iodide uptake (RAIU) assay is used to identify inhibitors of NIS-mediated iodide uptake. A parallel cytoxicity assay (Cell Titer Glo, Promega) was also run in the same cell line.CPHEA_Stoker_NIS_Cytotoxicity is one of 2 assay components measured from the CPHEA_Stoker_NIS assay. It is designed to make measurements of atp content, a form of viability reporter, as detected with bioluminescence signals by Luciferase-coupled ATP quantitation technology.Data from the assay component CPHEA_Stoker_NIS_Cytotoxicity was analyzed at the endpoint, CPHEA_Stoker_NIS_Cytotoxicity, in the positive analysis fitting direction relative to DMSO as the negative control and baseline of activity. Using a type of viability reporter, measures of ATP content for loss-of-signal activity can be used to understand the viability. To generalize the intended target to other relatable targets, this assay endpoint is annotated to the cell cycle intended target family, where the subfamily is cytotoxicity.
hNIS-HEK293T-EPA cells were seeded with a MultiFlo FX dispenser (BioTek, Winooski, VT) into ScintiPlate-96 microplates (Perkin Elmer, Waltham, MA) at a density of 4.0x10^4 cells per well in 200uL growth media and incubated for 40 hours before experimentation. On day of the assay, carrier-free 125I (Perkin-Elmer, Waltham, MA; specific activity: 17.4Ci/mg) was diluted with Hanks' balanced salt solution (Sigma, St. Louis, MO) supplemented with 10mM HEPES (uptake buffer; pH 7.4) at 5uCi/mL (288pg 125I/mL uptake buffer; 2.30nM). The assay was initiated by washing cells twice with 200uL uptake buffer using a 96-well Tecan HydroSpeed plate washer (Tecan, Mannedorf, Switzerland). Uptake buffer (59.7uL) was then added back to each well. Chemical samples (350nL at 200X) were administered using the HDR tool as previously described to achieve a 1X chemical/0.5% final DMSO concentration with subsequent addition of 10uL of 125I dilution (final [125I]: 329pM; 2.88pg/well) for a final reaction volume of 70uL/well. Cells were incubated at room temperature for 2 hours and then washed twice with 200uL ice cold uptake buffer. All uptake buffer was aspirated from wells, plates were sealed, and read on a MicroBeta2 plate reader (Perkin Elmer, Waltham, MA) using a detection protocol to measure CPM corresponding to intracellular 125I concentration. Each chemical concentration (0.001, 0.01, 0.1, 1.0, 10, and 100uM) was assayed in triplicate with three independent biological replicate plates (3 sequential cell passages). Additionally, a concentration response of NaClO4 (0.001, 0.01, 0.1, 1.0, 10, and 100uM) served as a positive control inhibition curve on each RAIU assay plate. DMSO control wells were assayed on each plate as a measure of maximum iodide uptake for normalization and determination of intra- and inter-assay variation. (Toxicol In Vitro, 2017, 40:66-78).
Consider `Cc1ccc(C(C)(C)C)c(O)c1`, for which the result was inactive.

Regarding `CSc1ccc(Oc2ccc(S(N)(=O)=O)cc2CN(C)C)cc1C`, the result was inactive.

In the case of `CCCCCCC(C=O)=Cc1ccccc1`, the outcome was inactive.

As for `O=C1OC(c2ccc(O)cc2)(c2ccc(O)cc2)c2ccccc21`, the outcome was inactive.

As to `CCN(CC)CCOc1ccc(C(=C(Cl)c2ccccc2)c2ccccc2)cc1`, the AC50 is 9.92 µM (active).

Take `CCCCCCC(CCCCCCCCCCC(=O)OCC(COC(C)=O)OC(C)=O)OC(C)=O` (centres undefined): the result was inactive.

In the case of `O=C(Oc1ccccc1)c1cccc(C(=O)Oc2ccccc2)c1`, the outcome was inactive.

As for `CC(=O)OCC(COC(C)=O)OC(C)=O`, the result was inactive.

On to `CN(C)CCCN1c2ccccc2Sc2ccc(Cl)cc21`, for which the outcome was inactive.

For the compound `COc1ccc(OC(F)(F)F)cc1CN[C@H]1CCCN[C@H]1c1ccccc1`, the outcome was inactive.

As for `CCC(C)N(C)C(=O)c1cc2ccccc2c(-c2ccccc2Cl)n1` (centres undefined), the outcome was inactive.

For the compound `CCc1nc(N)nc(N)c1-c1ccc(Cl)cc1`, the result was inactive.

As to `Cc1ccc(-c2cc(C(F)(F)F)nn2-c2ccc(S(N)(=O)=O)cc2)cc1`, the outcome was inactive.

As for `CCCCCCCCCCCCCCOS(=O)(=O)O`, the result was inactive.

Take `CN(C)C(=O)NC1(c2ccccc2)CCN(CCC[C@]2(c3ccc(Cl)c(Cl)c3)CCCN(C(=O)c3ccccc3)C2)CC1`: the result was inactive.

Turning to `CC(=O)O[C@]1(C(C)=O)CC[C@H]2[C@@H]3C=C(Cl)C4=CC(=O)[C@@H]5C[C@@H]5[C@]4(C)[C@H]3CC[C@@]21C`, the result was inactive.

Consider `CC(COCC(C)OC(=O)c1ccccc1)OC(=O)c1ccccc1` (centres undefined), for which the result was inactive.

Take `O=Cc1ccccc1C=O`: the result was inactive.

On to `Cc1c(C)c2c(c(C)c1O)CCC(C)(COc1ccc(CC3SC(=O)NC3=O)cc1)O2` (centres undefined), for which the AC50 is 12.5 µM (active).

For orientation: AC50 means the concentration at which the activity in the assay is half-maximal.
